# Assay outcomes as filed in PubChem BioAssay.
# HIV RNase H inh-1 = inhibitors of HIV-1 reverse transcriptase RNase H. inhibition, % at 10 µM. actives 1.9% (n = 65,000). RT-RNase H RNA/DNA duplex cleavage, fluorescence. P04585. AID 565; in the data active means inhibition above about 50%
# HIV RNase H inh-2 = confirmation of HIV-1 reverse transcriptase RNase H inhibitors; inhibition, % at 10 µM; actives 39% (n = 1,000); Recombinant RT RNase H, fluorescent RNA/DNA duplex cleavage; shares compounds with HIV RNase H inh-1; in the data active means inhibition above about 48%
# Numbers without * were called inactive. Shown is part of a subset that was picked to be rich in hits.
SMILES,HIV RNase H inh-1,others
COc1ccc(S(=O)(=O)N(C)CC(=O)N2CCC(C(N)=O)CC2)cc1Cl,-13,
CN(C)c1ccc(NC(=O)Cn2cc3c(n2)CCCC3)cc1,5,
O=C(c1ccccc1F)N1CCN(S(=O)(=O)c2ccc(S(=O)(=O)N3CCCCC3)cc2)CC1,77*,HIV RNase H inh-2=78*
Cc1cc(NC(=O)c2cc3n(n2)C(C(F)(F)F)CC(c2ccco2)N3)n(-c2ccccc2)n1 (centres undefined),62*,HIV RNase H inh-2=44
N#CC1=C(C2CC2)CC(c2ccccc2)C(C#N)=C1N (centres undefined),-63,
O=C(COC(=O)c1ccco1)Nc1ccc(Br)cc1,-2,
Cc1ccc(-c2nnc3n2N=C(c2ccccc2Br)CS3)cc1,-24,
CCOC(=O)N1CCN(C2=NC3(CCCCC3)C(C#N)C(=O)N2)CC1 (centres undefined),-1,
CCCc1c(CC)c(=N)c2ccccc2n1C,-2,
O=C(c1ccc2nc(N3CCOCC3)sc2c1)N1CCCC1,-3,
COC(=O)C(CC(=O)c1ccc(Br)cc1)n1ccnc1 (centres undefined),79*,HIV RNase H inh-2=36
Cn1c(-c2ccc3c(c2)OCO3)cnc1NCc1ccccc1,-5,
CCOC(=O)c1[nH]c(COC(=O)C2CC(=O)N(Cc3ccccc3)C2)c(C(=O)OCC)c1C (centres undefined),-10,
Cc1ccc2nc3c(cc(C#N)c(=O)n3CC3CCCO3)c(=O)n2c1 (centres undefined),-12,
CCCCN(CCCC)CCNC(=O)Cc1nc2c(c(=O)[nH]c(=O)n2C)n1C,-11,
CCCCC[C@H](O)/C=C/[C@H]1C=CC(=O)[C@@H]1C/C=C\CCCC(=O)O,77*,HIV RNase H inh-2=67*
COc1ccccc1NC(=O)c1oc2ccccc2c1NC(=O)c1ccco1,24,
O=C(c1ccco1)N1CCN(C(=O)c2cc(-c3ccccn3)nc3ccccc23)CC1,0,
O=C1C=C(NCc2ccco2)C2(CCCCC2)O1,-5,
C=C(C)n1c(=O)[nH]c2ccccc21,-10,
Cc1nn(C)c(C)c1NC(=O)CCSc1nc(-c2ccco2)cc(C(F)(F)F)n1,3,
O=C(c1ccc(Cl)s1)N1CCN(c2ccccc2)CC1,-5,
O=C(CSc1nc2ncccc2[nH]1)c1ccc(F)cc1,6,
c1coc(-c2nc(-c3ccco3)c(-c3ccco3)nc2-c2ccco2)c1,86*,HIV RNase H inh-2=-1
COc1ccc(-c2nnc3sc(-c4ccccn4)nn23)cc1,-3,
SMILES,HIV RNase H inh-1,others
CN1C(=O)CC(N2CCN(c3ccc(Cl)c(Cl)c3)CC2)C1=O (centres undefined),4,
O=C(O)CCCC(=O)N1CCN(C(c2ccccc2)c2ccccc2)CC1,-10,
CN1CCc2c(sc3c2C(=O)NC(c2cn(Cc4ccccc4)c4ccccc24)N3)C1 (centres undefined),9,
O=C(c1cc(S(=O)(=O)N2CCCCC2)ccc1F)N1CCCCC1,9,
c1ccc(N2CCN(c3nc4cc5c(cc4s3)OCO5)CC2)cc1,76*,HIV RNase H inh-2=76*
CCOc1ccc(S(=O)(=O)Nc2cccc(Cl)c2)cc1,-55,
COc1cc(/C=N/n2c(C)nnc2C)cc(OC)c1OC,-13,
Cc1sc2nc(C3CC3)nc(NCCNS(C)(=O)=O)c2c1C,5,
Cc1nc(COC(=O)c2c(C)nn(-c3ccccc3)c2C)cs1,-28,
CCOC(=O)N1CC=C2C(C#N)=C(N)C(C#N)(C#N)[C@H](c3ccc(OC(C)C)c(OCC)c3)[C@H]2C1,89*,HIV RNase H inh-2=76*
c1c2c(cc3sc(N4CCOCC4)nc13)OCO2,72*,HIV RNase H inh-2=62*
Cc1ccc2c(CC(=O)Nc3nc(C)cs3)coc2c1,-2,
CCC(C)(C)NC(=O)C(c1ccc(F)cc1)N(Cc1ccco1)C(=O)c1cnccn1 (centres undefined),3,
O=C(O)c1ccccc1S(=O)(=O)Cc1ccccc1,71*,HIV RNase H inh-2=15
Cc1cccn2c(=O)c3cc(C(=O)NCCCN4CCCC4=O)n(C)c3nc12,-11,
CCOc1ccc2sc(NS(=O)(=O)c3ccc(OC)c(OC)c3)nc2c1,-17,
CCCCNC(=O)C(C#N)c1nc2ccccc2nc1N1CCN(c2ccccc2F)CC1 (centres undefined),23,
Cc1ccc(OCC(=O)Nc2cccc(-c3nnc(-c4ccccc4)o3)c2)cc1,0,
C=CC[N+](C)(C)CCCNC(=O)/C=N/O,-17,
CCCCS(=O)(=O)NC1=NCN(C2CCN(Cc3ccccc3)CC2)CN1,-5,
CCC(=O)N(Cc1cc(=O)[nH]c2ccccc12)c1cccc(C)c1,70*,HIV RNase H inh-2=2
CN=C1SC(CC(=O)Nc2cc(Cl)ccc2Cl)C(=O)N1C (centres undefined),-21,
O=C(Nc1ccccc1-c1ccccc1)C1CCCN(c2ncccn2)C1 (centres undefined),-39,
Cc1noc(C)c1CSc1nc2sc(C)c(C)c2c(=O)n1C1CCCC1,-5,
Brc1ccc(-c2nn3c(-c4ccco4)nnc3s2)o1,7,
